Assay results taken from ChEMBL document CHEMBL1157539, “Thousands of chemical starting points for antimalarial lead identification” (Nature, 2010).

Columns and labels:
Assay type in all cases: functional
[1] = test system: Plasmodium falciparum; assay: GSK_TCMDC: Inhibition of Plasmodium falciparum 3D7 in whole red blood cells, using parasite LDH activity as an index of growth. Test compounds present at 2uM
[2] = test system: Plasmodium falciparum; assay: GSK_TCMDC: Inhibition of Plasmodium falciparum Dd2 in whole red blood cells, using parasite LDH activity as an index of growth. Test compounds present at 2uM
[3] = test system: HepG2; assay: GSK_TCMDC: Percent inhibition of human HepG2 cell line. Test compounds present at 10uM.

Compound	Inhibition [1]	Inhibition [2]	Inhibition [3]
CN(C)CCN(C)Cc1cccc(-c2ccc3c(Nc4cc(O)c(Cl)cc4F)ccnc3c2)c1	100%	70%	14%
Cc1cccc2c3c([nH]c12)C1(CCN(Cc2ccccc2)CC1)NC(C(=O)NCc1ccccc1)C3 (stereo not given)	81%	8%	0%
CN1CCN(CCCN(Cc2cccc(-c3cccc(CNC4CCCC4)c3)c2)C(=O)CCC2CCCC2)CC1.O=C(O)C(F)(F)F	100%	96%	35%
Cc1cccc2nc(-c3cccc(-c4ccc(NC(=O)Cc5ccon5)cc4)c3)[nH]c12	87%	38%	34%
Cc1cccc2nc(-c3ccc(-c4cccc(CN5CCCC(O)C5)c4)s3)[nH]c12.O=C(O)C(F)(F)F (stereo not given)	95%	18%	13%
O=C(NCCCCN1CCC(c2ccc3c(c2OCc2ccncc2)CCCC3)CC1)c1ccc(-c2ccc(C(F)(F)F)cc2)cc1	100%	92%	96%
O=C(Nc1cccc(-c2nc3ccccc3[nH]2)c1)c1ccc(-c2cccc([N+](=O)[O-])c2)o1	93%	28%	22%
CCn1cc(CN2C(=O)C(c3ccccc3)(c3ccccc3)N=C2N)cn1.O=CO	95%	60%	7%
CCn1c(-c2nonc2N)nc2cnc(Oc3cccc(NC(=O)c4ccc(OCCCN5CCCCC5)cc4)c3)cc21	90%	12%	38%
CCOC(=O)N1CCN(CCCNc2c3ccccc3nc3ccccc23)CC1.Cl	90%	20%	5%
Oc1c(C(Nc2ccccn2)c2ccco2)cc(Cl)c2cccnc12 (stereo not given)	87%	65%	41%
Cc1ccc(Oc2ccc(CNc3nc(Nc4cccc(F)c4)nc(Nc4cccc(F)c4)n3)cc2)cc1	86%	0%	0%
Cl.O=C(O[C@H]1CN[C@H](C#Cc2cc3ncnc(Nc4ccc5c(ccn5S(=O)(=O)c5cccs5)c4)c3s2)C1)N1CCOCC1	85%	48%	0%
Oc1cc(-c2cccc(C(F)(F)F)c2)nc(Nc2ccc(Cl)c(Cl)c2)n1	97%	97%	57%
Cc1cc(N[C@@H](Cc2ccccc2)C(=O)NCc2cccs2)nc(NCCc2ccc(F)cc2)n1.O=C(O)C(F)(F)F	100%	83%	3%
COc1cc(F)c2nccc([C@@H](O)CN3CCC(NC(=O)OCc4ccccc4)C(F)C3)c2c1 (stereo not given in full)	99%	100%	44%
O=C(NCCc1ccccc1)[C@H](Cc1ccccc1)Nc1ccnc(NCC2CCCCC2)n1.O=C(O)C(F)(F)F	86%	53%	11%
O=C(Nc1ccc(CCNC2=NCCN2)cc1)Nc1ccc(CCNC2=NCCN2)cc1	90%	66%	6%
O=C(c1ccccc1F)N(Cc1ccc(Cl)cc1)c1ccccn1	84%	58%	0%
Cc1nc(Nc2ccc(C)c(Cl)c2)c2c(C)noc2n1	94%	72%	0%

Compound	Inhibition [1]	Inhibition [2]	Inhibition [3]
COc1cccc(-c2nn(C)c3sc(C(=O)NCCN4CCN(c5ccccc5F)CC4)cc23)c1	85%	40%	9%
O=C(Nc1cccc(CN2CCCN(Cc3cccnc3)CC2)c1)c1ccc(Cl)c(Cl)c1.O=C(O)C(F)(F)F	84%	19%	16%
O=C(O)C(F)(F)F.c1ccc2[nH]c(-c3ccc(-c4ccc(CNCC5CCCO5)cc4)s3)nc2c1 (stereo not given)	100%	87%	27%
O=C(C=Cc1ccc(Cl)c(Cl)c1)NCCCCCN1CCC(CCNS(=O)(=O)c2ccc(F)cc2)CC1	88%	0%	36%
S=C(NCCN1CCOCC1)Nc1ccccc1	94%	1%	3%
Cc1noc(C)c1S(=O)(=O)N(C)Cc1ccc(-c2ccc(Cl)cc2)o1	100%	100%	10%
CCNc1cc(C(=O)N[C@@H](Cc2ccc(F)c(F)c2)[C@H](O)CNC2CCCCC2)cc(N2CCCCS2(=O)=O)c1.Cl	100%	84%	1%
NC(=O)c1ccc(C(=O)Nc2cccc(-c3csc(-c4nc5ccccc5[nH]4)c3)c2)cc1	100%	35%	14%
COc1ccc(CNC2Cc3ccccc3C2)cc1-c1cccc(S(=O)(=O)NCCN2CCCC2)c1.O=C(O)C(F)(F)F	98%	61%	48%
Cc1cccc2nc(-c3ccc(-c4cccc(NC(=O)Nc5ccc6c(c5)OCO6)c4)cc3)[nH]c12	100%	39%	28%
CC(C)C1CCc2nc(N)nc(N)c2C1.Cl (stereo not given)	95%	0%	70%
O=C(Nc1ccc(N2CCCN(Cc3cccc(F)c3)CC2)cc1)c1ccc(F)cc1.O=C(O)C(F)(F)F	96%	95%	0%
O=C(Nc1cc2cc(-c3ccc(CN4CCCCC4)cc3)ccc2n2cnnc12)NC1CCCC1	100%	98%	78%
CCCCN(Cc1cc(Cl)c(OC)c(OC)c1)c1ccc(C(O)(C(F)(F)F)C(F)(F)F)cc1.O=C(O)C(F)(F)F	98%	73%	3%
CC(C)CCN1C(=O)C(NC(=O)Oc2ccccc2)C(=O)N(CC23CC4CC(CC(C4)C2)C3)c2ccccc21 (stereo not given)	95%	4%	3%
Oc1cccc(Nc2nc(NCc3ccccc3)c3ccccc3n2)c1	95%	99%	21%
CC(C)CCOc1ccc(NC(=O)c2cccs2)cc1	95%	95%	11%
O=C(O)C(F)(F)F.OC1CCCN(Cc2cccc(-c3ccc(-c4nc5ccccc5[nH]4)cc3)c2)C1 (stereo not given)	85%	16%	25%
N#Cc1ccc(-c2ccc(C(=O)NCCCCN3CCC(c4ccc5c(c4OCc4ccccn4)CCCC5)CC3)cc2)cc1	96%	39%	37%
CCc1ccc(C2CCN(CCCCNC(=O)c3ccc(NC(=O)c4ccc(Cl)cc4)cc3)CC2)c(OCC(=O)OC)c1	95%	12%	32%

Compound	Inhibition [1]	Inhibition [2]	Inhibition [3]
O=C(O)C(F)(F)F.O=C(c1cccs1)N(Cc1cccc(-c2ccc(CNCCc3ccccc3)cc2)c1)C1CCN(Cc2ccccc2)CC1	95%	76%	3%
CC(Nc1nc(Nc2ccc(F)cc2)nc(SCC(N)=O)n1)c1ccccc1 (stereo not given)	90%	87%	14%
CC(C)(C)N1CCC(N(Cc2ccc(-c3ccc(C(F)(F)F)cc3)cc2)C(=O)Cn2c(CCc3cccc(F)c3F)nc(=O)c3cccnc32)CC1.O=C(O)C(O)C(O)C(=O)O	100%	53%	94%
O=C(NC(CCCN1CCC2(CC1)OCc1ccccc12)c1ccc(Cl)c(Cl)c1)c1cc(C(F)(F)F)cc(C(F)(F)F)c1 (stereo not given)	100%	99%	55%
CCCC(C(=O)OCCN(CC)CC)(c1ccc(Cl)cc1)c1ccc(Cl)cc1.Cl	91%	87%	7%
CN(C)CCOc1cccc(-c2cnc(N)c(-c3nc4cc(S(C)(=O)=O)ccc4[nH]3)c2)c1.O=C(O)C(F)(F)F	100%	82%	39%
CCN(c1ccccc1)S(=O)(=O)c1ccc(NC(=O)c2cc(-c3cc(C)ccc3O)n[nH]2)cc1	99%	55%	49%
COc1cccc(CNC[C@@H](O)[C@H](Cc2ccccc2)NC(=O)c2cc(NC(C)C)cc(N3CCCCS3(=O)=O)c2)c1.O=CO	89%	97%	1%
CN1CCN(CC(=O)Nc2cccc(-c3cccc(-c4nc5cc(F)ccc5[nH]4)c3)c2)CC1	100%	98%	16%
O=C(N[C@H]1CCN(Cc2ccc(OC3CCN(Cc4ccccc4)CC3)c(Br)c2)C1)c1ccc(Cl)c(Cl)c1.O=C(O)C(F)(F)F	100%	30%	55%
Cc1cnc(C(=O)Nc2cccc(-c3ccc(-c4nc5cc(F)ccc5[nH]4)cc3)c2)cn1	100%	13%	19%
CCN(CC)CCN(Cc1ccc(-c2ccc(C(F)(F)F)cc2)cc1)C(=O)Cn1c(SCc2ccc(F)cc2)nc(=O)c2ccccc21.O=C(O)C(O)C(O)C(=O)O	98%	48%	47%
COc1ccc(CN2CCN(C(=O)c3cccs3)CC2)c(O)c1	97%	2%	7%
Cc1cc(O)c2c(c1)OC(C)(C)C=C2C1=CCN(Cc2ccccc2)CC1	96%	1%	0%
O=C(Nc1cccc(-c2ccc(-c3nc4ccccc4[nH]3)cc2)c1)c1cccnc1	100%	1%	18%
CCN1CCC(N(Cc2ccc(-c3ccc(C(F)(F)F)cc3)cc2)C(=O)Cn2c(CCc3cccc(F)c3F)nc(=O)c3ccccc32)CC1.O=C(O)C(O)C(O)C(=O)O	95%	95%	99%
Cc1cccc2nc(-c3cccc(-c4ccc(NC(=O)NCc5cccc(F)c5)cc4)c3)[nH]c12	100%	83%	40%
COc1ccc(NC(=O)[C@H](CC(C)C)Nc2cc(C)nc(NCCOc3ccccc3)n2)cc1.O=C(O)C(F)(F)F	100%	65%	0%
CCCCNC[C@@H](O)[C@H](Cc1ccccc1)NC(=O)c1cc(NCC)cc(N2CCCCS2(=O)=O)c1.Cl	99%	98%	11%
CC(C)(C)c1cc(C(=O)N2CCN(c3ncnc4ccsc34)CC2)n(Cc2ccccc2)n1	95%	83%	2%
